In PubChem BioAssay (NCI):
About 83,000 compounds went through this panel and 20% of them were active in at least one assay; those are over-represented in the sample as a whole.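 Growth was measured after 48 h exposure to one concentration of compound in 96-well plates. Values under 10 count as active.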 Unmarked numbers belong to inactive results. Calls of active or inactive are those of the source.

Experiments:
Test in all cases: NCI-60 one-dose screen, 48 h (100 = growth as untreated, 0 = no growth, -100 = all killed)
Details in all cases: 10 µM unless noted
SR leukemia = tested on: SR leukemia
RPMI-8226 leukemia = tested on: RPMI-8226 leukemia
OVCAR-8 ovarian = tested on: OVCAR-8 ovarian
OVCAR-5 ovarian = tested on: OVCAR-5 ovarian
OVCAR-4 ovarian = tested on: OVCAR-4 ovarian
SK-OV-3 ovarian = tested on: SK-OV-3 ovarian
IGROV1 ovarian = tested on: IGROV1 ovarian
OVCAR-3 ovarian = tested on: OVCAR-3 ovarian
HS 578T breast = tested on: HS 578T breast
NCI/ADR-RES ovarian = tested on: NCI/ADR-RES ovarian
T-47D breast = tested on: T-47D breast
BT-549 breast = tested on: BT-549 breast
MDA-MB-435 melanoma = tested on: MDA-MB-435 melanoma
SW-620 colon = tested on: SW-620 colon
MCF7 breast = tested on: MCF7 breast
HCT-116 colon = tested on: HCT-116 colon
HCC-2998 colon = tested on: HCC-2998 colon
KM12 colon = tested on: KM12 colon

| Compound | growth (SR leukemia) | growth (RPMI-8226 leukemia) | growth (OVCAR-8 ovarian) | growth (OVCAR-5 ovarian) | growth (OVCAR-4 ovarian) | growth (SK-OV-3 ovarian) | growth (IGROV1 ovarian) | growth (OVCAR-3 ovarian) | growth (HS 578T breast) | growth (NCI/ADR-RES ovarian) | growth (T-47D breast) | growth (BT-549 breast) | growth (MDA-MB-435 melanoma) | growth (SW-620 colon) | growth (MCF7 breast) | growth (HCT-116 colon) | growth (HCC-2998 colon) | growth (KM12 colon) |
| --- | --- | --- | --- | --- | --- | --- | --- | --- | --- | --- | --- | --- | --- | --- | --- | --- | --- | --- |
| CCCCCCCCCCCCCCCCCCNC(=O)[C@H]1CSC(c2ccc(F)c(OC)c2)N1 (stereo partly specified) | -42.1% (active) | -49.3% (active) | -28.2% (active) | -87.9% (active) | -3.83% (active) | 10.5% | -6.12% (active) | -85.6% (active) | -30.7% (active) | -42.6% (active) | -72.3% (active) | -75.9% (active) | -92.7% (active) | -74.5% (active) | -71.7% (active) | -85.5% (active) | -91.4% (active) | -72.3% (active) |
| O=C1c2cccnc2C(=O)c2c1c(C(=O)OCCN1CCCCC1)c1ccccn21 | -23.9% (active) | -29.9% (active) | -58.2% (active) | -27.8% (active) | 0.138% (active) | -36.8% (active) | -16.7% (active) | -2.68% (active) | -0.578% (active) | -25.5% (active) | 4.01% (active) | 20.1% | -5.97% (active) | -13.6% (active) | -43.3% (active) | -8.36% (active) | -46.6% (active) | 8.77% (active) |
| COc1ccc(OCC(=O)Nc2ccc(-c3nc4ccccc4s3)cc2C)cc1 | 76.1% | 66% | 113% | 78.1% | 55% | 99.5% | 35.2% | 102% | 87.8% | 85% | 30.4% | 91.9% | 101% | 97% | 29.9% | 74% | 90.4% | 107% |
| CSc1ccc(N=C=C(c2ccccc2)c2ccccc2)cc1 | 50.7% | 88.5% | 89% | 93.2% | 110% | 90.1% | 95.7% | 103% | 86.8% | 104% | 81.9% | 88.9% | 97.4% | 86% | 78.5% | 89.3% | 100% | 102% |
| COc1ccc(C(=O)COc2ccc(/C=C3\Oc4ccc(Cl)cc4C3=O)cc2)cc1 | -22.4% (active) | 181% | 76.6% | 103% | 86.3% | 98.7% | 32.9% | 113% | 91.8% | 88.6% | 78.2% | 98.1% | 106% | 83.6% | 47.1% | 23.6% | 111% | 98.8% |
| COc1cccc(-c2nc3sccn3c2-c2ccnc(NCCCNS(=O)(=O)c3ccccc3)c2)c1 | 53.7% | -17.4% (active) | 17.6% | 92% | 27.6% | 79.2% | 39.6% | 38.7% | 66.8% | 12.7% | -8.88% (active) | 2.07% (active) | 38.5% | 59% | 46.2% | 12.2% | 67.4% | 29.2% |
| O=C(N/N=C/c1ccc(O)cc1O)c1cccnc1 | -6.2% (active) | 44.6% | -8.42% (active) | 77.6% | 32.6% | 46.8% | 44.3% | 19.8% | 71.6% | 19.1% | 26.9% | 59.5% | 63.8% | 44.6% | 7.27% (active) | 29.8% | 35.1% | 58.3% |
| O=c1c2cccc3c(NC4CCCCC4)ccc(c32)c2nc3ccccc3n12 | 1.11% (active) | 75.6% | 97.9% | 103% | 80.1% | 98.3% | 41.2% | 86.8% | 96% | 95.5% | 32.5% | 94.1% | 103% | 80.1% | 13.5% | 85.3% | 51.7% | 81.1% |
| COc1cnc2c(c1)C(=O)c1c-2n(CCCN2CCNCC2)c(=O)c2cc([N+](=O)[O-])ccc12 | -21.7% (active) | -37.1% (active) | -52.8% (active) | -77.9% (active) | -77.1% (active) | 3.11% (active) | -58.3% (active) | -83.1% (active) | 70.7% | -44.3% (active) | -52.2% (active) | 21.7% | -92% (active) | -70% (active) | -63.5% (active) | -93.6% (active) | 36.2% | -75.5% (active) |
| CC(=O)OCC1OC(OC2=C(CC=C(Cl)Cl)C(=O)c3ccccc3C2=O)C(OC(C)=O)C(OC(C)=O)C1OC(C)=O (stereo unspecified) | -3.56% (active) | 9.85% (active) | 18% | 105% | -34.4% (active) | 96% | 83.4% | 46.4% | 96.9% | 93.1% | -18.2% (active) | 71.2% | 89.9% | 22.9% | 19.9% | 31.6% | 102% | 82.2% |
| CCCCCCCCCCCCCCCC(=O)OCC1OC(n2cnc3c(=S)nc(N)[nH]c32)C(OC(=O)CCCCCCCCCCCCCCC)C1OC(=O)CCCCCCCCCCCCCCC (stereo unspecified) | 11.4% | 30.1% | 55.8% | 52.1% | 78.3% | 20.8% | 77.1% | 50% | 119% | 39.4% | 41.3% | 53% | 59.3% | 78.6% | 35% | 32.6% | 53.6% | 71% |
| C=C1CC2(OC1=O)C(=O)N(CCCCCCCCCCCCN1C(=O)C3(CC(=C)C(=O)O3)c3ccccc31)c1ccccc12 (stereo unspecified) | 2.62% (active) | 3.98% (active) | 57% | 99.9% | 88.9% | 105% | 64.8% | 66.8% | 91.1% | 83.2% | 64.8% | 84% | 73.1% | 26.1% | 38% | 61.3% | 92.8% | 93.6% |
| CCCCCCCCCCCCCC1=NCCN1CCO | -4.54% (active) | 21% | 52.6% | 79.1% | 169% | 107% | 13.3% | 164% | 37.9% | 84.5% | 65.7% | 123% | 85.3% | -38.6% (active) | 54.8% | -36.2% (active) | 71.2% | 56.7% |
| CC/C=C\C[C@H](O)C/C=C1/C(=O)C=C[C@@H]1C/C=C\CCCC(=O)OC(C)C | -27% (active) | -21.6% (active) | 5.63% (active) | 9.35% (active) | 23.3% | 16.4% | -2.92% (active) | -39.6% (active) | 53.9% | 6.4% (active) | 6.79% (active) | -18.3% (active) | 2.16% (active) | 0.553% (active) | 3.64% (active) | -70.1% (active) | -88% (active) | -62.2% (active) |
| COc1cc2c(c(OC)c1OC)-c1ccc(N=NC(N)=S)c(=O)cc1[C@@H](NC(C)=O)CC2 | 15% | 30.8% | 1.13% (active) | 48.5% | 33.5% | 12.1% | 5.37% (active) | -52.2% (active) | 24.2% | 82.1% | 62.2% | -37.5% (active) | 0.0927% (active) | 17.3% | 8.57% (active) | -28.4% (active) | -13.6% (active) | -31.1% (active) |
| O=C1Nc2ccccc2/C1=C/C(=N/c1nnc(-c2ccc(Cl)cc2)s1)c1ccccc1 | -27.6% (active) | -14.4% (active) | 10.4% | 72.6% | 57.3% | 75.9% | 21% | -70.1% (active) | 80.1% | 41% | 65.9% | 31.9% | 41.7% | -52.6% (active) | 28.5% | -58.5% (active) | 99.8% | 66.4% |
| O=C(Nc1ccc(CN2CCOCC2)cc1)c1[nH]ncc1Nc1ncnc2sccc12 | -4.39% (active) | -3.98% (active) | 11.6% | 16.1% | 13.6% | 33% | 16.7% | -15.7% (active) | -2.92% (active) | 4.5% (active) | 17.5% | -8.71% (active) | 18.1% | 5.35% (active) | 8.76% (active) | 6.07% (active) | -9.48% (active) | 0.0776% (active) |
